Broadly, the remaining activity is the signal under treatment as a percentage of the control signal. The AC50 is the midpoint of the concentration-response curve, whichever way the signal moves.

For 13 compounds, outcome, remaining activity and AC50 results are on record in PubChem BioAssay.

Inconclusive results are not listed. For some assays here: Results with a measured potency or affinity are listed apart. The source made the active and inactive calls. Unless noted, how the calls were made is not given here.

The first test deals with Protein kinase 7 (PK7), Plasmodium falciparum 3D7 (PF3D7_0213400) (UniProt Q7YTF7). The test can be described thus: inhibition of Plasmodium PK7 catalytic activity – biochemical, TCAMS antimalarial set, Kinase-Glo luminescence (AID 1159587). The following applies: recombinant PfPK7, Kinase-Glo ATP depletion luminescence. (In general: In Kinase-Glo more light means more ATP remaining.)
Sequence of Protein kinase 7 (PK7), Plasmodium falciparum 3D7 (PF3D7_0213400) (Q7YTF7 1-343): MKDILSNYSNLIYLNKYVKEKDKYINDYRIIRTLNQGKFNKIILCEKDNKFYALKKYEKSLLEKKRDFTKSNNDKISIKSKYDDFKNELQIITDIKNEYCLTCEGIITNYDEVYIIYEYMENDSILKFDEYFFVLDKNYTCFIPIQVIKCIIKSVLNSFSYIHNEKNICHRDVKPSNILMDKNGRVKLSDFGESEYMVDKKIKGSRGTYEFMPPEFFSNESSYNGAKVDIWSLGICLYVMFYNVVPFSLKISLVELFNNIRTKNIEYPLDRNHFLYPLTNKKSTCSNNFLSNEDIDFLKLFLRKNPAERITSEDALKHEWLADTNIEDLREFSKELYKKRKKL
As to `CN(C)c1cc2c(Nc3ccc4nc(Cc5ccccc5)[nH]c4c3)ncnc2cn1`, the result was inactive.

As for `Cc1ccc(O)cc1Nc1ccnc2cc(-c3ccccn3)ccc12`, the outcome was inactive.

Take `Nc1ncnc2occ(-c3ccc(NC(=O)Nc4cc(C(F)(F)F)ccc4F)cc3)c12`: the result was inactive.

In another test the target is Calcium-dependent protein kinase 4 (Plasmodium falciparum (isolate 3D7)) (UniProt Q8IBS5). Briefly: PfCDPK4 kinase inhibitors, biochemical, TCAMS library (AID 1159588; cut-off not given, nearly all actives have IC50 up to about 0.91 µM). Particulars: recombinant PfCDPK4, Kinase-Glo ATP depletion luminescence.
Sequence of Calcium-dependent protein kinase 4 (Plasmodium falciparum (isolate 3D7)) (Q8IBS5 whole entry, looked up): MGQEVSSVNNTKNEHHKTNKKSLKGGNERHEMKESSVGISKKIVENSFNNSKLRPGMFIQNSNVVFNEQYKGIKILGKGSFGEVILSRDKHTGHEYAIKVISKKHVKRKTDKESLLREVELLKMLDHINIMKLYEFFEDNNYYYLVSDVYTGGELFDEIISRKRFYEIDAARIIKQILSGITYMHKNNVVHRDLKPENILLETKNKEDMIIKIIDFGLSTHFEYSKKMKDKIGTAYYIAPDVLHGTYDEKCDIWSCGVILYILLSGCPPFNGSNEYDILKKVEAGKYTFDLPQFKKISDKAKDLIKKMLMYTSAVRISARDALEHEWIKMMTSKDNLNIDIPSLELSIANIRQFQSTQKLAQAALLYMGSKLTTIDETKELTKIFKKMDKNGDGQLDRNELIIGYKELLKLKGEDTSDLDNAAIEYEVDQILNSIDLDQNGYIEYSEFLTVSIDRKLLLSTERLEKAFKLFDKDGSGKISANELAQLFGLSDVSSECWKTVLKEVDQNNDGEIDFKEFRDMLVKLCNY
On to `CN(C)c1cc2c(Nc3ccc4nc(Cc5ccccc5)[nH]c4c3)ncnc2cn1`, for which the result was inactive.

`Cc1ccc(O)cc1Nc1ccnc2cc(-c3ccccn3)ccc12`: the result was inactive.

Regarding `Nc1ncnc2occ(-c3ccc(NC(=O)Nc4cc(C(F)(F)F)ccc4F)cc3)c12`, the outcome was inactive.

Another test relates to Aerobactin synthetase IucA (Klebsiella pneumoniae). The test can be described thus: IucA aerobactin synthetase inhibitors, biochemical, Tocris library, absorbance (AID 1345561).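 Further: 100% = enzyme without compound and 0% = no enzyme.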 Particulars: purified IucA enzyme assay, absorbance (OD) read-out; active compounds read low;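 tested at 8 µM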.
As for `Fc1ccc(-c2nc3n(c2-c2ccncc2)CCS3)cc1`, the remaining activity was 117% (inactive).

As to `NC(=O)c1ccc(-c2nc(-c3ccc4c(c3)OCO4)c(-c3ccccn3)[nH]2)cc1`, the remaining activity is 110% (inactive).

`Cn1cc(C2=C(c3cn(CCCSC(=N)N)c4ccccc34)C(=O)NC2=O)c2ccccc21`: the remaining activity was 106% (inactive).

System in another test: not listed separately
The test can be described thus: growth inhibition of DIPG glioma cells, dose response, cell-based, SU-DIPG-XVII, MIPE5.0, CellTiter-Glo, qHTS (AID 1347060; cut-off not given, nearly all actives have AC50 up to about 26 µM;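 on AC50: cells exposed to compound for 48 hours before viability readout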). Particulars: SU-DIPG-XVII viability, CellTiter-Glo ATP luminescence. Background: In ATP-based viability assays light output follows the ATP content of the culture.
As to `NC(=O)c1ccc(-c2nc(-c3ccc4c(c3)OCO4)c(-c3ccccn3)[nH]2)cc1`, the outcome was inactive.

Regarding `O=C1NC(=O)C(c2c[nH]c3ccccc23)=C1c1c[nH]c2ccccc12`, the AC50 was 11.8 µM (active).

Consider `Cn1cc(/C=C2\C(=O)Nc3cccnc32)c2ccccc21`, for which the AC50 was 8.33 µM (active).

Regarding `COc1ccc(-c2oc3ncnc(N)c3c2-c2ccc(NC(=O)Nc3cc(C(F)(F)F)ccc3F)cc2)cc1`, the AC50 was 3.72 µM (active).

System in the next test: not listed separately
The test can be described thus: growth inhibition of DIPG glioma cells, dose response, cell-based, SU-DIPG-XIII, MIPE4.0, CellTiter-Glo, qHTS (AID 1347061; cut-off not given, nearly all actives have AC50 up to about 37 µM;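 further: cells exposed to compound for 48 hours before readout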). Particulars: SU-DIPG-XIII viability, CellTiter-Glo ATP luminescence.
With `NC(=O)c1ccc(-c2nc(-c3ccc4c(c3)OCO4)c(-c3ccccn3)[nH]2)cc1`, the compound was classed as inactive.

In the case of `COc1cc2ncn(-c3cc(OCc4ccccc4S(C)(=O)=O)c(C#N)s3)c2cc1OC`, the call was inactive.

Turning to `Cn1c(=O)c(Oc2ccc(F)cc2F)cc2cnc(NC3CCOCC3)nc21`, the outcome was inactive.

As to `CN(C)CCOc1ccc(-c2nc(-c3ccc4c(c3)CC/C4=N\O)c(-c3ccncc3)[nH]2)cc1`, the outcome was inactive.

System in a further test: not listed separately
The test can be described thus: growth inhibition of DIPG glioma cells, dose response, cell-based, JHH-DIPG-1, MIPE4.0, CellTiter-Glo, qHTS (AID 1347062; cut-off not given, nearly all actives have AC50 up to about 27 µM;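 on AC50: cells exposed to compound for two days before readout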). Particulars: JHH-DIPG-1 viability, CellTiter-Glo ATP luminescence.
In the case of `NC(=O)c1ccc(-c2nc(-c3ccc4c(c3)OCO4)c(-c3ccccn3)[nH]2)cc1`, the call was inactive.

As for `COc1cc2ncn(-c3cc(OCc4ccccc4S(C)(=O)=O)c(C#N)s3)c2cc1OC`, the result was inactive.

Regarding `Cn1cc(/C=C2\C(=O)Nc3cccnc32)c2ccccc21`, the outcome was inactive.

As for `Cn1c(=O)c(Oc2ccc(F)cc2F)cc2cnc(NC3CCOCC3)nc21`, the compound was called inactive.

For `CN(C)CCOc1ccc(-c2nc(-c3ccc4c(c3)CC/C4=N\O)c(-c3ccncc3)[nH]2)cc1`, the AC50 was 18.7 µM (active).

With `Cn1cc(C2=C(c3c4n(c5ccccc35)CCC(CN)C4)C(=O)NC2=O)c2ccccc21` (stereo not drawn), the AC50 is 13.2 µM (active).
